Compound activity deposited in PubChem BioAssay by several laboratories.
Hits are enriched below; roughly 5.3% of the tested compounds scored in any of these assays.
Measles CPE = protection of cells from measles virus; Measles virus-infected cells, CPE protection, absorbance; protection (pct of control), % at 4 µM; hit rate 1.5% among 140,000; in the data active = protection mostly above about 24%, no sharp cut-off; inactive = mostly below about 26%
PostGolgi yeast = growth inhibition of a yeast mutant, post-Golgi transport screen; post-Golgi transport phenotypic cell assay; inhibition, % at 10 µM; hit rate 0.9% among 98,000; AID 739;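 also: yeast cells grown in 1536-well plates; yeast grown about 18 h at 30C before absorbance read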
MT1-MMP txn act = MT1-MMP promoter transcription activation; HT1080 MT1-MMP promoter luciferase reporter, luminescence, overnight; hits give high values; activation factor at 10 µM; AID 750; hit rate 0.16% among 86,000;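 active = activation factor of at least 2 for MT1-MMP transcription at 10 µM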
PostGolgi ctrl = growth of the yeast control strain, post-Golgi counter-screen | AID 738 | inhibition, % at 10 µM | efflux-deficient yeast background strain, growth absorbance A615, 16 h | hit rate 5% among 98,000
* = called active by the depositor; nt = not tested or not shown. Rule as the data show it, unless noted: active = inhibition above about 30%; inactive = the rest.

SMILES | Measles CPE | PostGolgi yeast | MT1-MMP txn act | PostGolgi ctrl
COC(=O)c1ccc(C(NC(=O)OCc2ccccc2)/C(F)=C/[C@@H](C)C(=O)N[C@@H](CO)Cc2ccccc2)cc1 (some centres undefined) | nt | nt | 1.1 | nt
Cc1ccc(C)c(NC(=O)Cc2nc(CCl)cs2)c1 | 8 | nt | nt | nt
O=C(CC1N=C2c3ccccc3N=C(SCc3ccc(Cl)cc3)N2C1=O)NCc1ccco1 (centres undefined) | 2 | -3 | 1.1 | 37*
O=C(COC(=O)Cc1ccc(S(=O)(=O)N2CCCCC2)s1)Nc1ccc2c(c1)OCO2 | 5 | -3 | 1.2 | 36*
COc1ccc2[nH]c3c(N4CC(C)OC(C)C4)ncnc3c2c1 (centres undefined) | 16 | -3 | 1 | 5
CC(=O)Nc1cccc(C(=O)OC(C(=O)c2ccc(C)cc2)c2ccccc2)c1 (centres undefined) | 3 | -11 | nt | 33*
CCOCCCNC(=O)C(c1ccc(Cl)cc1)N(Cc1cccs1)C(=O)CNC(C)=O (centres undefined) | 9 | nt | nt | nt
Cc1cc(C(=O)N/N=C/c2cccc([N+](=O)[O-])c2)c(C)o1 | 33* | -6 | nt | 11
C[C@H](CO)NC(=O)[C@H]1C[C@@H]1[C@H](NP(=O)(c1ccccc1)c1ccccc1)c1ccccc1 | nt | nt | 1 | nt
Cc1ccc2nsnc2c1S(=O)(=O)NCc1ccncc1 | 6 | -4 | 1.1 | -3
N#CC1=C(N)Oc2c(ccc3ccccc23)C1c1ccsc1 (centres undefined) | 4 | -2 | nt | 49*
CC(c1nnc(SCC(=O)c2c(N)n(C)c(=O)n(C)c2=O)n1-c1ccc(Cl)cc1)N(C)C (centres undefined) | 11 | 14 | 1.2 | 37*
Cc1ccccc1NC(=O)C(C)O/N=C/c1cccc([N+](=O)[O-])c1 (centres undefined) | 11 | -9 | nt | 26
Cc1c(Cl)c([N+](=O)[O-])nn1CC(=O)NC12CC3CC(CC(C3)C1)C2 | 3 | 6 | nt | 13
O=C(Nc1ccccc1N1CCCC1)c1cc2ccccc2o1 | 9 | -11 | 2* | 39*
CCCCNC(=O)NNC(=O)COc1cccc(C)c1C | 18 | nt | nt | nt
CCN(CC)c1nc(OCCNC(=O)Nc2ccccc2)nc(N(CC)CC)n1 | 18 | 13 | 1 | 12
O=C(CCC(=O)OCC(=O)c1ccc(Cl)cc1)NC1CCCCC1 | 64* | 1 | 1.1 | 0
Cc1ccc(S(=O)(=O)N2CCN(CC(=O)NC(=O)NCc3ccccc3)CC2)cc1C | 7 | 5 | nt | -7
Cc1ccc2[nH]c(=O)c(C(c3nnnn3CC3CCCO3)N3CCc4ccccc4C3)cc2c1 (centres undefined) | 21 | 19 | 1.2 | 3
Cc1ccccc1C1C(C#N)=C2NC(=O)c3c(sc4c3CCCCC4)N2C2=C1C(=O)CC(C)(C)C2 (centres undefined) | 2 | 11 | nt | 41*
Cc1ccc2[nH]c(C)c(/C=N/Nc3nc4ccccc4s3)c2c1 | 3 | 49* | 1.3 | 69*
O=C(CCC(=O)Nc1nnc(C2CCCCC2)s1)NCC1CCCO1 (centres undefined) | 65* | -8 | 1 | 0
CCCCN1C(=O)/C(=C2\SC(N3CCCCC3)=NC2=O)c2ccccc21 | nt | 0 | 1.5 | 40*
Cc1noc(C)c1CSc1nc2ccccc2c(=O)n1-c1ccccc1 | 13 | -6 | 0.7 | 18
SMILES | Measles CPE | PostGolgi yeast | MT1-MMP txn act | PostGolgi ctrl
O=C(COC(=O)c1cccnc1Cl)c1ccccc1 | 28 | nt | 1.3 | 32*
COc1ccc(CCN2CC(C(=O)NCc3ccco3)CC2=O)cc1OC (centres undefined) | 3 | -11 | nt | 33*
O=C(Nc1cccc(F)c1)N(Cc1ccc(Cl)cc1)CC(O)C(F)(F)F (centres undefined) | 15 | 13 | nt | 58*
CCn1cc(C(=O)O)c(=O)c2cc(F)c(N3CCN(S(=O)(=O)c4ccc(NC(=O)OC)cc4)CC3)cc21 | 9 | nt | nt | nt
CCOP(=O)(c1ccccc1)c1nc(-c2ccc(F)cc2)oc1N1CCCCC1 (centres undefined) | 4 | -2 | 1.1 | 32*
COc1cc(/C=N/NC(=O)CN2CCCCC2)ccc1OCc1ccccc1 | 34* | nt | nt | nt
CCCN(CC1CC1)c1nc(N)c2c(N)nc(OC)cc2c1C#N | 7 | 8 | nt | 35*
Cc1cc(C)cc(NC(=S)N2CCC(c3nc4ccccc4s3)CC2)c1 | 7 | -5 | nt | 11
NC(=O)CNC(=O)[C@@H]1CC2(CC(c3ccc(Cl)cc3)=NO2)CN1C(=O)c1ccccc1 (some centres undefined) | 13 | -4 | nt | 16
COc1ccc(-c2noc(CN3C(=O)c4ccccc4C3=O)n2)cc1 | 37* | -8 | 1.1 | 8
COC(=O)c1c(C)n(-c2ccc(C)cc2)c2ccc(O)cc12 | 4 | -8 | 1.1 | 47*
CC(C)COn1c(=S)[nH]c2ccccc2c1=O | 2 | 1 | 1.1 | 38*
Cc1ccsc1C(=O)Nc1ccccc1N1CCOCC1 | 3 | -8 | nt | 7
CC(C)Cc1nnc(NC(=O)Cc2ccc([N+](=O)[O-])cc2)s1 | 14 | nt | nt | nt
O=C(CS(=O)(=O)Cc1ccccc1)N1CCN(Cc2ccc3c(c2)OCO3)CC1 | 3 | -4 | 1.1 | -1
COCCOc1ccc(C(F)(F)F)cc1Nc1nc2ccccc2o1 | 9 | -3 | 1.6 | 54*
